In PubChem BioAssay (EPA / NIEHS):
Inconclusive results are not listed. Activity calls are given as the source filed them. How the source made its calls, unless noted: active means hit-call score of the fitted dose curve at least 0.9, where 1 is the maximum; inactive means score below 0.9.

Columns and labels:
[1] = CCTE_Shafer_MEA_dev_firing_rate_mean: CCTE's Neural Network Formation Assay for Mean Firing Rate, Shafer Lab (AID 2284031)
In short: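 Primary rat cortical neurons on 48-well MEA plates, exposed from plating day 0 with dosing renewed on DIV 5 and 9. Mean well firing rate over active electrodes, recorded days 5, 7, 9, 12, summarised as trapezoidal AUC.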

[2] = CCTE_Shafer_MEA_dev_per_burst_spike_percent: CCTE's Neural Network Formation Assay for Percent of Spikes in a Burst, Shafer Lab (AID 2284032)
In short: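 Rat primary cortical neurons on 16-electrode MEA wells, dosed from plating day 0 for 12 days with renewal on DIV 5 and 9; spikes-in-bursts percentage averaged over bursting electrodes, collapsed as AUC across days 5, 7, 9, 12; loss direction versus DMSO.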

[3] = CCTE_Shafer_MEA_dev_active_electrodes_number: CCTE's Neural Network Formation Assay for Number of Active Electrodes, Shafer Lab (AID 2284040; active means hit-call score of the fitted dose curve at least 0.9, where 1 is the maximum)
In short: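 Primary rat cortical neurons on 16-electrode MEA wells, exposed from day 0 through day 12 with compound renewed at DIV 5 and 9 feeds. Active electrodes (mean firing ≥5 spikes/min) counted at DIV 5, 7, 9, 12; trapezoidal AUC across days, loss-of-signal versus DMSO.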

[4] = CCTE_Shafer_MEA_dev_burst_rate: CCTE's Neural Network Formation Assay for Burst Rate, Shafer Lab (AID 2284042)
In short: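 Primary rat cortical neurons on PEI-coated 48-well MEA plates (laminin added with cells at plating) (16 electrodes/well), exposed from plating to day 12, dosing renewed at DIV 5 and 9. Burst rate averaged over active electrodes, recorded DIV 5, 7, 9, 12, summarized as AUC; loss versus DMSO.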

[5] = CCTE_Shafer_MEA_dev_bursting_electrodes_number: CCTE's Neural Network Formation Assay for Number of Bursting Electrodes, Shafer Lab (AID 2284043; active means hit-call score of the fitted dose curve at least 0.9, where 1 is the maximum)
In short: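 Primary rat cortical neurons plated on 16-electrode MEA wells, exposed from day 0 with compound renewed at DIV 5 and 9. Electrodes bursting ≥1 burst per 2 min counted on days 5, 7, 9 and 12; trapezoidal AUC across days, fitted for loss versus DMSO.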

[6] = CCTE_Shafer_MEA_dev_per_burst_interspike_interval: CCTE's Neural Network Formation Assay for Burst Interspike Interval, Shafer Lab (AID 2284044);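 further: mean spike spacing inside bursts as AUC over recordings on days 5 7 9 12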
In short: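 Spontaneous activity of maturing rat cortical networks is recorded on DIV 5, 7, 9 and 12 under chronic compound exposure beginning at plating. Endpoint: burst interspike interval well-mean, collapsed into trapezoidal AUC and fitted in the negative direction relative to DMSO.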

[7] = CCTE_Shafer_MEA_dev_burst_duration_mean: CCTE's Neural Network Formation Assay for Mean Burst Duration, Shafer Lab (AID 2284045)
In short: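 Primary rat cortical neurons on 48-well 16-electrode MEA plates, exposed from day 0 with renewal at DIV 5 and 9; spontaneous activity recorded on days 5, 7, 9, 12. Well-mean burst duration across bursting electrodes, collapsed as trapezoidal AUC; DMSO baseline.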

[8] = CCTE_Shafer_MEA_dev_interburst_interval_mean: CCTE's Neural Network Formation Assay for Mean Interburst Interval, Shafer Lab (AID 2284046);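 further: well-mean interburst interval of bursting electrodes as AUC over four recording days; curve fitted for decrease in interburst interval relative to DMSO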
In short: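 Recordings on days 5, 7, 9 and 12 give well-mean interburst interval across actively bursting electrodes, summarized as area under the curve. Cultures: rat cortical neurons, continuous exposure from day 0, compound renewed at feeds; decrease analyzed versus DMSO.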

[9] = CCTE_Shafer_MEA_dev_inter_network_spike_interval_mean: CCTE's Neural Network Formation Assay for Mean Inter-network Spike Interval, Shafer Lab (AID 2284047)
In short: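 Primary rat cortical neurons on 16-electrode MEA wells, exposed from plating day 0 through DIV 12, compound renewed at DIV 5 and 9 media changes. Mean interval between network-spike peaks recorded DIV 5, 7, 9, 12; collapsed as trapezoidal AUC, fitted downward versus DMSO.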

[10] = CCTE_Shafer_MEA_dev_network_spike_number: CCTE's Neural Network Formation Assay for Number of Network Spikes, Shafer Lab (AID 2284048)
In short: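 Primary rat cortical neurons on PEI/laminin 48-well MEA plates, dosed from plating day 0 for 12 days, renewed at DIV 5 and 9. Network spike counts recorded DIV 5, 7, 9, 12, collapsed as trapezoidal AUC; DMSO baseline.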

[11] = CCTE_Shafer_MEA_dev_network_spike_peak: CCTE's Neural Network Formation Assay for Mean Number of Electrodes in Network Spike, Shafer Lab (AID 2284049)
In short: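 Network-spike peak electrode count from recordings on days 5, 7, 9 and 12 was combined as trapezoidal area under the curve. Rat cortical cultures were treated continuously from plating, with compound renewed at each feed (DIV 5, 9); fits versus DMSO.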

[12] = CCTE_Shafer_MEA_dev_spike_duration_mean: CCTE's Neural Network Formation Assay for Mean Spike Duration, Shafer Lab (AID 2284051);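 further: mean network spike duration pooled as area under curve over DIV 5 to 12 recordings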
In short: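 Primary rat cortical neurons on 16-electrode MEA wells (PEI-coated, laminin in plating drop), exposed from plating through DIV 12 with compound renewed at DIV 5 and 9. Mean network-spike duration recorded DIV 5, 7, 9, 12; trapezoidal AUC across days, DMSO baseline.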

[13] = CCTE_Shafer_MEA_dev_per_network_spike_spike_number_mean: CCTE's Neural Network Formation Assay for Mean Number of Spikes in a Network Spike, Shafer Lab (AID 2284053)
In short: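 Primary rat cortical neurons on 48-well, 16-electrode MEA plates were exposed from plating to DIV 12, with dosing renewed on DIV 5 and 9. Spikes per network spike (0.05 s peak window) were recorded on DIV 5, 7, 9 and 12 and collapsed as trapezoidal AUC versus DMSO.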

[14] = CCTE_Shafer_MEA_dev_per_network_spike_spike_percent: CCTE's Neural Network Formation Assay for Percent of Spikes in a Network Spike, Shafer Lab (AID 2284054)
In short: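 Rat primary cortical neurons were grown on 48-well MEA plates (16 electrodes/well), exposed from plating day 0 through day 12, with treatment renewed on DIV 5 and 9. Percent of spikes within 0.05 s network-spike peaks was measured, summarised as AUC across days 5, 7, 9, 12.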

[15] = UKN5_HCS_SBAD2_cell_viability: Viability Assessment in the University of Konstanz (UKN) Leist Lab Neurite Outgrowth Assay in human iPSC-derived immature Dorsal Root Ganglia Neurons (UKN5) (AID 2284056)
In short: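 iPSC-derived immature peripheral neurons (SBAD2) seeded on Matrigel with CHIR99021, SU5402 and DAPT, dosed 1 h later for 24 h. Viability from Hoechst H-33342 and calcein-AM live staining, high-content imaging; bidirectional fit versus DMSO.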

[16] = CCTE_Shafer_MEA_dev_LDH: CCTE's Lactate Dehydrogenase Assay for Cytotoxicity in the Neural Network Formation Assay, Shafer Lab (AID 2284068; active means hit-call score of the fitted dose curve at least 0.9, where 1 is the maximum;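 further: exposure for twelve days from plating with re-dosing on DIV 5 and 9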)
In short: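 Primary rat cortical neurons were plated on PEI/laminin MEA plates and exposed from day 0 for twelve days, with compound renewed at DIV 5 and 9. Cytotoxicity was determined by spectrophotometric LDH assay relative to DMSO.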

[17] = UKN5_HCS_SBAD2_neurite_outgrowth: University of Konstanz (UKN) Leist Lab Neurite Outgrowth Assay in human iPSC-derived immature Dorsal Root Ganglia Neurons (UKN5) (AID 2284070); settings: actives raise or lower the signal
In short: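 SBAD2 iPSC-derived immature peripheral neurons on Matrigel, 100.000 cells/cm2, medium with CHIR99021 (1.5 uM), SU5402 (5 uM), DAPT (5 uM); compound added 1 h post-seeding for 24 h. Calcein-AM neurite area by high-content imaging; Hoechst H-33342 viability; bidirectional fit vs DMSO.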

[18] = CCTE_Shafer_MEA_dev_AB: CCTE's Alamar Blue Assay for Cytotoxicity in the Neural Network Formation Assay, Shafer Lab (AID 2284083; active means hit-call score of the fitted dose curve at least 0.9, where 1 is the maximum;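 further: twelve days of exposure from plating with re-dosing on DIV 5 and 9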)
In short: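 Primary rat cortical neurons on PEI-coated 48-well MEA plates, 1.5 x 10^5 cells/well in laminin drop; compound exposure from day 0 of plating for twelve days, renewed at medium changes on DIV 5 and 9. Viability read as resazurin reduction by fluorescence, relative to DMSO.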

[19] = CCTE_Shafer_MEA_dev_mutual_information_norm: CCTE's Neural Network Formation Assay for Mutual Information Normalization, Shafer Lab (AID 2284091)
In short: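 Primary rat cortical neurons on PEI-coated 48-well MEA plates, 1.5 x 10^5 cells/well, exposed from day 0 through day 12 with re-dosing at DIV 5 and 9. Mutual information between electrodes recorded days 5, 7, 9, 12; trapezoidal AUC, loss-of-signal fit versus DMSO.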

[20] = UKN2_HCS_IMR90_neural_migration: University of Konstanz (UKN) Leist Lab Neural Crest Cell Migration Assay in human induced IMR90 Pluripotent Stem Cells (UKN2) (AID 2284204); settings: actives raise or lower the signal
In short: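 iPSC-derived IMR90 neural crest cells seeded around stoppers on PLO/laminin/fibronectin; migration started in N2-S medium with EGF/FGF, compounds added after 24 h for 24 h. Migration into cell-free area imaged after calcein-AM/Hoechst staining; bidirectional fit versus DMSO.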

[21] = UKN4_HCS_LUHMES_neurite_outgrowth: University of Konstanz (UKN) Leist Lab Neurite Outgrowth Assay in human LUHMES cells (UKN4) (AID 2284206); settings: actives raise or lower the signal
In short: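 Human LUHMES neuronal precursors, differentiated 2 days then replated without cAMP and GDNF, exposed to compounds for 24 h. Neurite area imaged by high-content microscopy after calcein-AM live staining; Hoechst H-33342 for viability; bidirectional fit versus DMSO.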

[22] = UKN4_HCS_LUHMES_cell_viability: Viability Assessment in the University of Konstanz (UKN) Leist Lab Neurite Outgrowth Assay in human LUHMES cells (UKN4) (AID 2284232)
In short: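 LUHMES precursors differentiated 2 days, replated at 30000 cells/well without cAMP/GDNF, then compound-treated 24 h. Viability from Hoechst H-33342 and calcein-AM live staining (30 min) by high-content fluorescence imaging; bidirectional fit versus DMSO.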

[23] = UKN2_HCS_IMR90_cell_viability: Viability Assessment in the University of Konstanz (UKN) Leist Lab Neural Crest Cell Migration Assay in human induced IMR90 Pluripotent Stem Cells (UKN2) (AID 2284233);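 further: viability of neural crest cells differentiated from IMR90 iPSC measured by calcein-AM fluorescence imaging; cells exposed to compound for 24 h after a 24 h migration phase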
In short: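 Neural crest cells derived from IMR90 iPSC migrate into a stopper-free zone for 24 h in EGF/FGF medium, then are exposed to compound for 24 h. Viability assessed by calcein-AM and Hoechst staining with high-content imaging, fitted bidirectionally versus DMSO.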

Measured: AC50

Brc1cc(Br)c(Oc2cc(Br)c(Br)cc2Br)cc1Br
active: [16] 7.47 µM
inactive: all other assays above
